Assay results from PubChem BioAssay AID1159580 (chemical genetic matrix, 2015).
Screen size: about 5,500 compounds; about 2,000 (36%) were called active. Another 18% or so got no clear call; they are omitted. Cut-off read from the data, not from the text of the source: active = normalized growth mostly below about 0.91 (no sharp cut-off); inconclusive = no clear call, values can overlap the other calls; inactive = mostly above about 0.92. The list shows a part of the results.

Assay: chemical genetic growth profiling, strain panel (AID 1159580);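 note: tested at 20 µM; growth read once vehicle control cultures reached saturation at 30 °C; 1 = growth at the plate median or of vehicle wells; lower values mean less growth of the strain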
Conditions: S. cerevisiae deletion strains, growth OD
[1] = locus YAL040C, strain CLN3, stronger effect = lower value
[2] = locus YCL061C, strain MRC1 (second series), stronger effect = lower value
[3] = locus YER002W, strain NOP16, stronger effect = lower value
[4] = locus YMR263W, strain SAP30, stronger effect = lower value
[5] = locus YNL128W, strain TEP1, stronger effect = lower value
[6] = locus YNL175C, strain NOP13, stronger effect = lower value
[7] = locus YNL197C, strain WHI3, stronger effect = lower value
[8] = locus YNL224C, strain SQS1, stronger effect = lower value
[9] = locus YOR083W, strain WHI5 (second series), stronger effect = lower value

Measured: normalized growth

NCCC(=O)NCCc1cnc[nH]1
inactive: locus YAL013W, strain DEP1, stronger effect = lower value 1 | [1] 0.98 | [2] 0.997 | [3] 0.993 | locus YGR078C, strain PAC10, stronger effect = lower value 1.01 | [4] 1 | [5] 1.01 | [6] 0.966 | [7] 0.984 | [8] 0.998 | [9] 1 | locus YPL241C, strain CIN2, stronger effect = lower value 1.01

N=C(N)SCCc1cnc[nH]1
inactive: [1] 0.985 | [2] 0.988 | locus YDR363W, strain ESC2, stronger effect = lower value 1.01 | [3] 1.02 | locus YJR075W, strain HOC1, stronger effect = lower value 0.998 | [4] 0.979 | [5] 0.995 | locus YNL153C, strain GIM3, stronger effect = lower value 0.972 | [6] 0.992 | [7] 0.98 | [8] 0.991 | locus YNL322C, strain KRE1, stronger effect = lower value 0.979 | [9] 0.988 | locus YPL055C, strain LGE1, stronger effect = lower value 1
